The source of these data is PubChem BioAssay (EPA / NIEHS).

Several values for one entry are separate records, joined by “and”; a condition that tells them apart may be missing. Equal entries are not always repeated. The source holds several records for some structures; these can differ, active in one and inactive in another. Activity calls are given as the source filed them. How the source made its calls: active means hit-call score of the fitted dose curve at least 0.9, where 1 is the maximum; inactive means score below 0.9.

Read-out in experiment [1]: Matrix Metallopeptidase 1 (MMP1), MMP1 (gene 4312)
Kind of experiment: BSK_BF4T_MMP1: BioMAP Diversity Plus: BF4T Assay for Matrix Metallopeptidase 1 (MMP1) Biomarker Activity (AID 2284270). As to conditions: primary human bronchial epithelial cells with fibroblasts. An outline of the steps:
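MMP-1 quantified by ELISA in primary human bronchial epithelial/dermal fibroblast co-cultures, 24 hours post-dosing, with DMSO as baseline; parallel sulforhodamine B staining (560 nm) tracks overt cytotoxicity.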

Read-out in experiment [2]: Matrix Metallopeptidase 3 (MMP3), MMP3 (gene 4314)
Kind of experiment: BSK_BF4T_MMP3: BioMAP Diversity Plus: BF4T Assay for Matrix Metallopeptidase 3 (MMP3) Biomarker Activity (AID 2284271). The following applies: primary human bronchial epithelial cells with fibroblasts. An outline of the steps: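 MMP-3 level read by ELISA after 24 h chemical exposure of bronchial epithelial cell/dermal fibroblast co-cultures, fitted upward relative to DMSO. Parallel cultures stained with 0.1% SRB after TCA fixation gauge overt cytotoxicity.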

Read-out in experiment [3]: Tissue plasminogen activator (tPA), PLAT (gene 5327)
Kind of experiment: BSK_BF4T_tPA: BioMAP Diversity Plus: BF4T Assay for Tissue plasminogen activator (tPA) Biomarker Activity (AID 2284272). The following applies: primary human bronchial epithelial cells with fibroblasts. An outline of the steps: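 tPA level quantified by ELISA at 24 h post-treatment in bronchial epithelial/dermal fibroblast co-cultures, gain of signal scored against DMSO baseline. Parallel cultures stained with 0.1% SRB (560 nm) to flag overt cytotoxicity.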

Read-out in experiment [4]: Plasminogen Activator Inhibitor-1 (PAI1), SERPINE1 (gene 5054)
The experiment is described as follows: BSK_BF4T_PAI1: BioMAP Diversity Plus: BF4T Assay for Plasminogen Activator Inhibitor-1 (PAI1) Biomarker Activity (AID 2284273). The following applies: primary human bronchial epithelial cells with fibroblasts. An outline of the steps: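 PAI-1 levels quantified by ELISA 24 h post-dosing in bronchial epithelial cell plus dermal fibroblast cultures. Signal gain referenced to DMSO baseline. Sulforhodamine B total-protein staining of parallel wells checked cytotoxicity.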

Read-out in experiment [5]: urokinase Plasminogen Activator (uPA), PLAU (gene 5328)
Kind of experiment: BSK_BF4T_uPA: BioMAP Diversity Plus: BF4T Assay for urokinase Plasminogen Activator (uPA) Biomarker Activity (AID 2284275). The following applies: primary human bronchial epithelial cells with fibroblasts. An outline of the steps:
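uPA levels measured by ELISA at 24 hours in BF4T cultures (bronchial epithelial cells plus dermal fibroblasts) and compared with DMSO; cytotoxicity tracked in parallel cultures by sulforhodamine B staining.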

Read-out in experiment [6]: Matrix Metallopeptidase 9 (MMP9), MMP9 (gene 4318)
The experiment is described as follows: BSK_BF4T_MMP9: BioMAP Diversity Plus: BF4T Assay for Matrix Metallopeptidase 9 (MMP9) Biomarker Activity (AID 2284276). As to conditions: primary human bronchial epithelial cells with fibroblasts. An outline of the steps:
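MMP-9 levels were measured by ELISA after 24 h exposure of bronchial epithelial cell/dermal fibroblast co-cultures, with DMSO as baseline. Parallel cultures were stained with 0.1% SRB after TCA fixation, read at 560 nm, to flag overt cytotoxicity.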

Read-out in experiment [7]: Interferon-inducible T-cell alpha chemoattractant (ITAC), CXCL11 (gene 6373)
Kind of experiment: BSK_BE3C_ITAC: BioMAP Diversity Plus: BE3C Assay for Interferon-inducible T-cell alpha chemoattractant (ITAC) Biomarker Activity (AID 2284279). As to conditions: primary human bronchial epithelial cells. An outline of the steps: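 ELISA read-out of I-TAC after 24 h chemical dosing of human lung primary bronchial epithelial cells; gain-of-signal fit vs DMSO baseline. Parallel SRB total-protein staining (0.1% SRB, 10% TCA fixation, 560 nm) assessed cytotoxicity.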

Read-out in experiment [8]: Epidermal growth factor receptor (EGFR), EGFR (gene 1956)
Kind of experiment: BSK_BE3C_EGFR: BioMAP Diversity Plus: BE3C Assay for Epidermal growth factor receptor (EGFR) Biomarker Activity (AID 2284281). As to conditions: primary human bronchial epithelial cells. An outline of the steps:
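Human primary bronchial epithelial cells were exposed to compound for 24 h, and cell-surface EGFR was then quantified by ELISA. Activity was fitted in the positive direction against the DMSO vehicle baseline.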

Read-out in experiment [9]: KRT18 (gene 3875)
Kind of experiment: BSK_BE3C_Keratin818: BioMAP Diversity Plus: BE3C Assay for Keratin 818 Biomarker Activity (AID 2284282). The following applies: primary human bronchial epithelial cells. An outline of the steps:
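ELISA read-out of Keratin 8/18 in BE3C human bronchial epithelial cultures, 24 h post-dosing; positive-direction fit vs DMSO baseline.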

Read-out in experiment [10]: Matrix Metallopeptidase 9 (MMP9), MMP9 (gene 4318)
The experiment is described as follows: BSK_BE3C_MMP9: BioMAP Diversity Plus: BE3C Assay for Matrix Metallopeptidase 9 (MMP9) Biomarker Activity (AID 2284283). As to conditions: primary human bronchial epithelial cells. An outline of the steps:
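Human primary bronchial epithelial cells exposed 24 h to compound. MMP9 quantified by ELISA. SRB total-protein staining of parallel cultures assesses cytotoxicity. Positive-direction fit relative to DMSO.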

Read-out in experiment [11]: Plasminogen activator inhibitor-1 (PAI1), SERPINE1 (gene 5054)
The experiment is described as follows: BSK_CASM3C_PAI1: BioMAP Diversity Plus: CASM3C Assay for Plasminogen activator inhibitor-1 (PAI1) Biomarker Activity (AID 2284284). As to conditions: primary human coronary artery smooth muscle cells.

Read-out in experiment [12]: Monocyte Chemoattractant Protein-1 (MCP1), CCL2 (gene 6347)
Kind of experiment: BSK_hDFCGF_MCP1: BioMAP Diversity Plus: hDFCGF Assay for Monocyte Chemoattractant Protein-1 (MCP1) Biomarker Activity (AID 2284285). The following applies: primary human foreskin fibroblasts. An outline of the steps:
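MCP-1 ELISA readout was taken 24 hours after dosing primary human dermal fibroblasts in the hDFCGF system, with DMSO as baseline. Parallel sulforhodamine B staining of total protein tracked overt cytotoxicity.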

Read-out in experiment [13]: Vascular cell adhesion molecule 1 (VCAM1), VCAM1 (gene 7412)
The experiment is described as follows: BSK_IMphg_VCAM1: BioMAP Diversity Plus: IMphg Assay for Vascular cell adhesion molecule 1 (VCAM1) Biomarker Activity (AID 2284286). As to conditions: primary human endothelial cells with macrophages. An outline of the steps:
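ELISA read-out of VCAM-1 on venular endothelial cell/macrophage co-cultures at 24 h post-treatment, with DMSO as baseline and positive-direction fitting. Parallel sulforhodamine B total-protein staining (560 nm) served as the overt cytotoxicity measure.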

Read-out in experiment [14]: Intercellular Adhesion Molecule 1 (ICAM1), ICAM1 (gene 3383)
Kind of experiment: BSK_hDFCGF_ICAM1: BioMAP Diversity Plus: hDFCGF Assay for Intercellular Adhesion Molecule 1 (ICAM1) Biomarker Activity (AID 2284287). The following applies: primary human foreskin fibroblasts. An outline of the steps:
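ICAM-1 ELISA readout 24 h after dosing, DMSO as baseline, in human dermal foreskin fibroblast cultures. Cytotoxicity checked in parallel wells by SRB staining (0.1% SRB, 10% TCA fixation, 560 nm).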

Read-out in experiment [15]: CD40, CD40 (gene 958)
The experiment is described as follows: BSK_IMphg_CD40: BioMAP Diversity Plus: IMphg Assay for CD40 Biomarker Activity (AID 2284288). As to conditions: primary human endothelial cells with macrophages. An outline of the steps:
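ELISA read-out of cell-surface CD40 at 24 h in human venular endothelial cell/macrophage co-cultures. Activity fitted in the positive direction against DMSO; parallel SRB staining (560 nm) gauges overt cytotoxicity.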

Experiment [16] can be described thus: BSK_BF4T_SRB: Viability Assessment in the BioMAP Diversity Plus: BF4T Assay (AID 2284274).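 Further: measured 24 h after compound addition.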 The following applies: primary human bronchial epithelial cells with fibroblasts. An outline of the steps: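 Cytotoxicity measured as total protein: cells fixed with 10% TCA, stained with 0.1% SRB, read at 560 nm. Bronchial epithelial/dermal fibroblast co-culture, 24 h after dosing, with positive-direction fitting relative to DMSO.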

Read-out in experiment [17]: Interleukin-8 (IL8), CXCL8 (gene 3576)
Kind of experiment: BSK_IMphg_IL8: BioMAP Diversity Plus: IMphg Assay for Interleukin-8 (IL8) Biomarker Activity (AID 2284277). As to conditions: primary human endothelial cells with macrophages. An outline of the steps: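 IL-8 levels were measured by ELISA 24 h after dosing in primary human venular endothelial cell–macrophage cultures, referenced to DMSO; parallel SRB staining monitored overt cytotoxicity.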

Read-out in experiment [18]: Intercellular Adhesion Molecule 1 (ICAM1), ICAM1 (gene 3383)
The experiment is described as follows: BSK_BE3C_ICAM1: BioMAP Diversity Plus: BE3C Assay for Intercellular Adhesion Molecule 1 (ICAM1) Biomarker Activity (AID 2284278). The following applies: primary human bronchial epithelial cells. An outline of the steps:
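ELISA read-out of ICAM-1 on human lung bronchial epithelial primary cells, 24 h post-dosing; positive-direction curve fit, DMSO = baseline. SRB total-protein staining of parallel cultures flagged overt cytotoxicity.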

Read-out in experiment [19]: TIMP metallopeptidase inhibitor 2 (TIMP2), TIMP2 (gene 7077)
The experiment is described as follows: BSK_hDFCGF_TIMP2: BioMAP Diversity Plus: hDFCGF Assay for TIMP metallopeptidase inhibitor 2 (TIMP2) Biomarker Activity (AID 2284289). The following applies: primary human foreskin fibroblasts. An outline of the steps:
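Primary human foreskin fibroblasts in the hDFCGF system, dosed for 24 h; TIMP-2 level measured by ELISA, fitted in the positive direction against DMSO; cytotoxicity checked in parallel by sulforhodamine B total protein staining.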

In general, AC50 refers to the concentration giving half of the maximal activity seen. With `C[Si](Cl)(Cl)CCC(F)(F)C(F)(F)C(F)(F)C(F)(F)C(F)(F)C(F)(F)F`, the outcome in experiment [1], in experiment [2], in experiment [3], in experiment [4], in [5] and in experiment [6] was inactive. The outcome in experiment [7], in experiment [8], in experiment [9], in experiment [10], in [11] and in experiment [12] was inactive. For the same compound, the result in experiment [13], in experiment [14] and in [15] was inactive. Besides, the AC50 in [12] was 441 nM (active); in [14], 2.46 µM (active).
Turning to `OCCCC(F)(F)C(F)(F)C(F)(F)C(F)(F)C(F)(F)C(F)(F)C(F)(F)C(F)(F)F`, the AC50 in [1] was 49 µM (active) and 45.1 µM (active); in experiment [3] it was 22.1 µM (active) and 21 µM (active); in [4], 20.7 µM (active) and 30 µM (active); in experiment [16], 31.6 µM (active) and 29.4 µM (active); in experiment [5], 22.5 µM (active) and 19.4 µM (active); in experiment [6] it was 30 µM (active) and 17.2 µM (active). For the same compound, the half-maximal activity concentration (AC50) in experiment [18] was 47 µM (active) and 47.6 µM (active); in experiment [7] it was 50.2 µM (active) and 51.8 µM (active); in experiment [8], 33 µM (active) and 21.3 µM (active); in experiment [9], 39.6 µM (active) and 42.8 µM (active); in experiment [10] it was 50 µM (active) and 48.2 µM (active); in experiment [11], 48.3 µM (active) and 45.4 µM (active). The AC50 in [12] is 7.74 µM (active) and 7.47 µM (active); in [13] it was 18 µM (active) and 17.8 µM (active); in experiment [14], 15.3 µM (active) and 9.92 µM (active); in experiment [15], 10.1 µM (active) and 10.9 µM (active); in experiment [19], 19 µM (active) and 14.6 µM (active). Besides, in experiment [17], the outcome was inactive.
Turning to `O=C(O)C(F)(F)OC(F)(F)C(F)(F)OC(F)(F)C(F)(F)OC(F)(F)F`, the result in [1], in experiment [3], in [4], in [5], in experiment [6] and in experiment [7] was inactive. Also, the result in experiment [8], in [9], in experiment [10], in experiment [11], in [12] and in [13] was inactive. Further, the result in [14] and in [15] was inactive. Further, the AC50 is 20 µM (active) and 5.38 µM (active) in [3]; 1.47 µM (active) in [10].
Turning to `NCC(F)(F)C(F)(F)C(F)(F)C(F)(F)C(F)(F)C(F)(F)F`, the result in experiment [1], in experiment [3], in experiment [4], in experiment [5], in [6] and in experiment [7] was inactive. The outcome in [8], in experiment [9], in experiment [10], in experiment [11], in experiment [12] and in experiment [13] was inactive. Also, the result in experiment [14] and in experiment [15] was inactive. The AC50 in experiment [6] is 778 nM (active).
For `O=C(Cl)C(F)(F)C(F)(F)C(F)(F)C(F)(F)C(F)(F)C(F)(F)C(F)(F)F`, the AC50 in [1] was 19.9 µM (active); in experiment [5], 21.6 µM (active); in experiment [6], 18700 nM (active). Also, the result in [1], in experiment [3], in [4], in experiment [5], in experiment [6] and in experiment [7] was inactive. Moreover, the outcome in experiment [8], in experiment [9], in experiment [10], in experiment [11], in experiment [12] and in [13] was inactive. Moreover, the outcome in experiment [14] and in experiment [15] was inactive.
